Source: PubChem BioAssay (EPA / NIEHS)
Inconclusive results are not listed. Active and inactive are the calls of the source. Rule for the calls: active = hit-call score of the fitted dose curve at least 0.9, where 1 is the maximum; inconclusive = response in the unintended direction; inactive = score below 0.9.

What follows are molecules tested on xenobiotic metabolism (CYP1A2), CYP1A2 (gene 1544) (assay: CLD_CYP1A2_6hr: CellzDirect (CLD) Gene Expression Assay for xenobiotic metabolism (CYP1A2) at 6 hours (AID 2283663);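 for AC50: potency is for induction meaning a rise in mRNA above DMSO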).
Outline: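 Primary human hepatocytes from two donor preparations, dosed daily with multiple concentrations in 0.2% DMSO and harvested at 6 h. CYP1A2 mRNA induction measured by chemiluminescent qNPA, gain of signal fitted against DMSO; cytotoxicity flagged morphologically.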
`FC(F)C(F)(F)OCC(Cn1cncn1)c1ccc(Cl)cc1Cl` (configuration not stated) was tested, and the AC50 was 2.45 µM (active).
In the case of `Nc1c(Cl)cc([N+](=O)[O-])cc1Cl`, the outcome is reported as “inactive”.
For `CCNc1nc(Cl)nc(NC(C)(C)C#N)n1`, the outcome was “inactive”.
In the case of `CN(C)C(=O)Nc1cccc(C(F)(F)F)c1`, the outcome is reported as “inactive”.
With `COc1cccc(C(=O)NN(C(=O)c2cc(C)cc(C)c2)C(C)(C)C)c1C` the outcome was “inactive”.
For `COP(=O)(OC)OC(Br)C(Cl)(Cl)Br` (configuration not stated), the outcome was “inactive”.
`CC(C)[C@H](C(=O)O[C@H](C#N)c1cccc(Oc2ccccc2)c1)c1ccc(Cl)cc1` was tested, and the outcome was “inactive”.
In the case of `CNc1cnn(-c2cccc(C(F)(F)F)c2)c(=O)c1Cl`, the AC50 is reported as 38.7 µM (active).
`CCCCSP(=O)(SCCCC)SCCCC` was tested, and the AC50 was 2.96 µM (active).
In the case of `CNC(=O)Oc1cccc2c1OC(C)(C)O2`, the AC50 is reported as 3.97 µM (active).
With `CCOC(=O)COc1cc(-c2nn(C)c(OC(F)F)c2Cl)c(F)cc1Cl` the outcome was “inactive”.
With `CN1COCN(Cc2cnc(Cl)s2)C1=N[N+](=O)[O-]` the outcome was “inactive”.
For `CN(C)NC(=O)CCC(=O)O`, the outcome was “inactive”.
`CNC(=O)ON=C(C)SC` was tested, and the outcome was “inactive”.
For `CCOP(=S)(OCC)SCCSCC`, the AC50 was 3.97 µM (active).
`Cc1cc(C2CC2)nc(Nc2ccccc2)n1` was tested, and the AC50 was 1.99 µM (active).
For `C[N+]1(C)CCCCC1`, the outcome was “inactive”.
